{
  "source": "PubChem BioAssay (NCATS)",
  "note": "Several values for one entry are separate records, joined by “and”; a condition that tells them apart may be missing. Equal entries are not always repeated. Results filed as inconclusive are left out. Activity calls are given as the source filed them. Calls follow the shape of the dose curve; as a rule, active = well fitted inhibition curve with a large enough effect; inconclusive = small, poorly fitted or top-dose-only effect; inactive = flat fitted curve, though single readings scatter. % is scaled to controls: 0 for no effect and ±100 for the full control effect; potency is read from the fitted curve at half-maximal effect.",
  "data": [
    {"tested_on": "KB-3-1", "assay": "Cytotoxic Profiling of Annotated Libraries Using Quantitative High-Throughput Screening (AID 1296008); also: nearly all actives have a fitted effect of over 60% in size", "conditions": "Five cell lines viability, CellTiter-Glo ATP luminescence, 48-72 h; max response: stronger effect = lower value", "procedure,_shortened": "(§1)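 Cytotoxicity was measured as CellTiter-Glo ATP luminescence, read after 10 min at room temperature. Compound treatment of the cells lasted 48 or 72 hr at 37 degrees Celsius in a qHTS format.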", "values": [
      {"smiles": "C[C@H]1COc2c(N3CCN(C)CC3)c(F)cc3c(=O)c(C(=O)O)cn1c23", "max response": "6.8% (inactive)"},
      {"smiles": "COc1cc(C)c(Sc2cnc(NC(=O)c3ccc(CNC(C)C(C)(C)C)cc3)s2)cc1C(=O)N1CCN(C(C)=O)CC1", "note": "(centres undefined)", "Potency": "11.8 µM (active)"},
      {"smiles": "C#C[C@]1(O)CC[C@@H]2[C@@H]3CCc4cc(O)ccc4[C@H]3CC[C@@]21C", "Potency": "20.9 µM (active)"},
      {"smiles": "Cn1cc(C2=C(c3c4n(c5ccccc35)CCC(CN)C4)C(=O)NC2=O)c2ccccc21", "note": "(centres undefined)", "Potency": "6.62 µM (active)"},
      {"smiles": "Cc1[nH]c(C=C2C(=O)Nc3ccccc32)c(C)c1CCC(=O)O", "max response": "3.92% (inactive)"},
      {"smiles": "C#CCC(Cc1cnc2nc(N)nc(N)c2n1)c1ccc(C(=O)N[C@@H](CCC(=O)O)C(=O)O)cc1", "note": "(some centres undefined)", "Potency": "0.146 µM (active)"},
      {"smiles": "COc1cccc2c1C(=O)c1c(O)c3c(c(O)c1C2=O)C[C@@](O)(C(=O)CO)C[C@@H]3O[C@H]1C[C@H](N)[C@H](OC2CCCCO2)[C@H](C)O1", "note": "(some centres undefined)", "Potency": "0.833 µM (active)"},
      {"smiles": "C=CC(=O)N1CCc2ccc(-n3c(=O)ccc4cnc5ccc(-c6cnn(C)c6)cc5c43)cc21", "Potency": "4.18 µM (active)"},
      {"smiles": "Cc1nc(NC(=O)N2CCC[C@@H]2C(N)=O)sc1-c1ccnc(C(C)(C)C(F)(F)F)c1", "Potency": "8.33 µM (active)"},
      {"smiles": "CC(O)(C#Cc1ccc2c(c1)N(c1nc(N)ncc1Cl)CC2)c1nccs1", "note": "(centres undefined)", "max response": "-15.7% (inactive)"},
      {"smiles": "COC[C@H](NC(=O)c1cnc(C)s1)C(=O)N[C@@H](COC)C(=O)N[C@@H](Cc1ccccc1)C(=O)[C@@]1(C)CO1", "Potency": "0.469 µM (active)"},
      {"smiles": "COc1cc2ncnc(Nc3cccc(Br)c3)c2cc1OC", "outcome": "inactive"},
      {"smiles": "Cc1cncc2cccc(S(=O)(=O)N3CCCN(C(=O)CN)C[C@@H]3C)c12", "max response": "-18.7% (inactive) and -19.4% (inactive)"},
      {"smiles": "CC(=O)NCC(=O)N1[C@H]2CC[C@H]1c1cc(Nc3ncc(C(F)(F)F)c(NC4CCC4)n3)ccc12", "Potency": "1.66 µM (active)"},
      {"smiles": "O=S(=O)(O)CCSSCCS(=O)(=O)O", "max response": "4.37% (inactive)"},
      {"smiles": "N#CC(=Cc1ccc(O)c(O)c1)C(=O)NCc1ccccc1", "outcome": "inactive"},
      {"smiles": "CC(=O)ON=C1C(c2c(O)[nH]c3cc(Br)ccc23)=Nc2ccccc21", "max response": "-15.3% (inactive)"},
      {"smiles": "CC[C@]12C=CCN3CC[C@@]4(c5cc([C@@]6(C(=O)OC)C[C@H]7C[C@@H](C(C)(F)F)CN(Cc8c6[nH]c6ccccc86)C7)c(OC)cc5N(C)[C@H]4[C@@](O)(C(=O)OC)[C@H]1OC(C)=O)[C@@H]32", "Potency": "0.0105 µM (active)"},
      {"smiles": "Cn1cc(-c2ccc3ncc(Cc4ccc5ncccc5c4)n3n2)cn1", "max response": "8.56% (inactive) and 1.39% (inactive)"},
      {"smiles": "CN1CCc2c(c3ccccc3n2Cc2ccc(C(=O)NO)cc2)C1", "Potency": "26.4 µM (active)"},
      {"smiles": "OCCNC1CCCc2c1[nH]c1ccc(-c3ccccc3)cc21", "note": "(centres undefined)", "Potency": "14.6 µM (active)"},
      {"smiles": "Cn1cc(-c2cnn3c(N)c(Br)c([C@H]4CCCNC4)nc23)cn1", "Potency": "10.5 µM (active)"},
      {"smiles": "CC(C)(O)CC[C@@H](O)[C@](C)(O)[C@H]1CC[C@@]2(O)C3=CC(=O)[C@@H]4C[C@@H](O)[C@@H](O)C[C@]4(C)[C@@H]3CC[C@]12C", "max response": "-6.66% (inactive)"},
      {"smiles": "C[C@@H](Cc1cc2c(c(C(N)=O)c1)N(CCCO)CC2)NCCOc1ccccc1OCC(F)(F)F", "max response": "-7.67% (inactive)"},
      {"smiles": "Cc1ccc([N+](=O)[O-])cc1S(=O)(=O)N(C)N=Cc1cnc2ccc(Br)cn12", "Potency": "0.0209 µM (active)"},
      {"smiles": "NC(=O)Nc1sc(-c2ccc(F)cc2)cc1C(N)=O", "Potency": "9.35 µM (active)"},
      {"smiles": "Cc1noc(-c2ccc(CSCCC(=O)O)cc2)c1NC(=O)OC(C)c1ccccc1Cl", "note": "(centres undefined)", "outcome": "inactive"},
      {"smiles": "CN(C)CCN1C(=O)c2cccc3cc(N)cc(c23)C1=O", "Potency": "16.6 µM (active)"}
    ]},
    {"tested_on": "NIH3T3", "assay": "Cytotoxic Profiling of Annotated Libraries Using Quantitative High-Throughput Screening (AID 1296008); also: nearly all actives have a fitted effect of over 60% in size", "conditions": "Five cell lines viability, CellTiter-Glo ATP luminescence, 48-72 h; max response: stronger effect = lower value", "procedure,_shortened": "as §1", "values": [
      {"smiles": "O=C1NCCc2[nH]c(-c3ccncc3)cc21", "Potency": "23.5 µM (active)"},
      {"smiles": "C[C@H]1COc2c(N3CCN(C)CC3)c(F)cc3c(=O)c(C(=O)O)cn1c23", "outcome": "inactive"},
      {"smiles": "C#C[C@]1(O)CC[C@@H]2[C@@H]3CCc4cc(O)ccc4[C@H]3CC[C@@]21C", "max response": "-5.15% (inactive)"},
      {"smiles": "Cn1cc(C2=C(c3c4n(c5ccccc35)CCC(CN)C4)C(=O)NC2=O)c2ccccc21", "note": "(centres undefined)", "Potency": "16.6 µM (active)"},
      {"smiles": "Cc1[nH]c(C=C2C(=O)Nc3ccccc32)c(C)c1CCC(=O)O", "Potency": "1.48 µM (active)"},
      {"smiles": "C#CCC(Cc1cnc2nc(N)nc(N)c2n1)c1ccc(C(=O)N[C@@H](CCC(=O)O)C(=O)O)cc1", "note": "(some centres undefined)", "Potency": "0.332 µM (active)"},
      {"smiles": "COc1cccc2c1C(=O)c1c(O)c3c(c(O)c1C2=O)C[C@@](O)(C(=O)CO)C[C@@H]3O[C@H]1C[C@H](N)[C@H](OC2CCCCO2)[C@H](C)O1", "note": "(some centres undefined)", "Potency": "0.59 µM (active)"},
      {"smiles": "Cc1nc(NC(=O)N2CCC[C@@H]2C(N)=O)sc1-c1ccnc(C(C)(C)C(F)(F)F)c1", "Potency": "16.6 µM (active)"},
      {"smiles": "CC(O)(C#Cc1ccc2c(c1)N(c1nc(N)ncc1Cl)CC2)c1nccs1", "note": "(centres undefined)", "max response": "-24.2% (inactive)"},
      {"smiles": "CN(C)c1ccc2cc(C(=O)N[C@@H](CCCN=C(N)CCl)C(=O)NCc3ccccc3)ccc2c1", "max response": "-19.2% (inactive)"},
      {"smiles": "CC1=C(C(=O)Nc2cc3cn[nH]c3cc2F)C(c2ccc(Cl)cc2F)N=C(c2ccnc(Cl)c2)N1", "note": "(centres undefined)", "Potency": "11.8 µM (active)"},
      {"smiles": "COC[C@H](NC(=O)c1cnc(C)s1)C(=O)N[C@@H](COC)C(=O)N[C@@H](Cc1ccccc1)C(=O)[C@@]1(C)CO1", "Potency": "0.833 µM (active)"},
      {"smiles": "C#Cc1cccc(Nc2ncnc3cc(OCCOC)c(OCCO)cc23)c1", "Potency": "20.9 µM (active)"},
      {"smiles": "NS(=O)(=O)OC[C@@H]1C[C@@H](n2ccc3c(N[C@H]4CCc5ccccc54)ncnc32)C[C@H]1O", "max response": "-27.1% (inactive)"},
      {"smiles": "COc1cc2ncnc(Nc3cccc(Br)c3)c2cc1OC", "max response": "-22% (inactive)"},
      {"smiles": "Cc1cncc2cccc(S(=O)(=O)N3CCCN(C(=O)CN)C[C@@H]3C)c12", "Potency": "26.4 µM (active)"},
      {"smiles": "Cc1cc(Nc2ncc3c(n2)N(C)C(=O)N(c2cc(NC(=O)c4cccc(C(F)(F)F)c4)ccc2C)C3)n(C)n1", "Potency": "1.32 µM (active)"},
      {"smiles": "O=C(Nc1cc2cc[nH]c2cn1)c1ccccc1", "Potency": "13.2 µM (active)"},
      {"smiles": "CC(=O)NCC(=O)N1[C@H]2CC[C@H]1c1cc(Nc3ncc(C(F)(F)F)c(NC4CCC4)n3)ccc12", "Potency": "1.32 µM (active)"},
      {"smiles": "O=S(=O)(O)CCSSCCS(=O)(=O)O", "max response": "-4.2% (inactive)"},
      {"smiles": "C[C@]12CCC(=O)C=C1[C@@H]1CC1[C@H]1[C@H]3[C@@H]4C[C@H]4[C@@]4(CCC(=O)O4)[C@@]3(C)CC[C@H]12", "note": "(some centres undefined)", "outcome": "inactive"},
      {"smiles": "OCCNC1CCCc2c1[nH]c1ccc(-c3ccccc3)cc21", "note": "(centres undefined)", "Potency": "16.4 µM (active)"},
      {"smiles": "Cn1cc(-c2cnn3c(N)c(Br)c([C@H]4CCCNC4)nc23)cn1", "Potency": "0.662 µM (active)"},
      {"smiles": "CC(C)(O)CC[C@@H](O)[C@](C)(O)[C@H]1CC[C@@]2(O)C3=CC(=O)[C@@H]4C[C@@H](O)[C@@H](O)C[C@]4(C)[C@@H]3CC[C@]12C", "max response": "0.822% (inactive)"},
      {"smiles": "Cc1ccc([N+](=O)[O-])cc1S(=O)(=O)N(C)N=Cc1cnc2ccc(Br)cn12", "Potency": "0.0743 µM (active)"},
      {"smiles": "CN(C)CCN1C(=O)c2cccc3cc(N)cc(c23)C1=O", "Potency": "3.32 µM (active)"}
    ]}
  ]
}
